Drawing on PubChem BioAssay (EPA / NIEHS), this text covers outcome and AC50 for six compounds.

Calls of active or inactive are those of the source. The calls were made as follows: active = hit-call score of the fitted dose curve at least 0.9, where 1 is the maximum; inactive = score below 0.9.

The AC50 is the concentration at which the activity in the assay is half-maximal.

Read-out in assay [1]: Human Leukocyte Antigen - DR isotype (HLADR), HLA-DRA (gene 3122)
Put plainly: BSK_BE3C_HLADR: BioMAP Diversity Plus: BE3C Assay for Human Leukocyte Antigen - DR isotype (HLADR) Biomarker Activity (AID 2283032). The settings on record: primary human bronchial epithelial cells; actives raise or lower the signal. Summed up: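 Cell-surface HLA-DR ELISA readout at 24 h after dosing in the BE3C primary human lung bronchial epithelial system; gain or loss of signal against DMSO, with parallel sulforhodamine B staining of total protein for overt cytotoxicity.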

Read-out in assay [2]: Vascular cell adhesion molecule 1 (VCAM1), VCAM1 (gene 7412)
Put plainly: BSK_4H_VCAM1: BioMAP Diversity Plus: 4H Assay for Vascular cell adhesion molecule 1 (VCAM1) Biomarker Activity (AID 2283033).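 As to outcome: cell-surface VCAM-1 protein measured by ELISA.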 The following applies: primary human endothelial cells (HUVEC); actives raise or lower the signal. In outline:
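VCAM-1 ELISA read 24 h after chemical dosing of HUVEC in the BioMAP 4H system, with gain or loss of signal fitted relative to DMSO. Parallel SRB staining (560 nm) checked overt cytotoxicity.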

Read-out in assay [3]: Interferon-gamma inducible Protein 10 (IP10), CXCL10 (gene 3627)
Put plainly: BSK_BE3C_IP10: BioMAP Diversity Plus: BE3C Assay for Interferon-gamma inducible Protein 10 (IP10) Biomarker Activity (AID 2283034). The following applies: primary human bronchial epithelial cells; actives raise or lower the signal. Summed up: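 IP-10 quantified by ELISA in human primary bronchial epithelial cell cultures at 24 hours post-dosing. Gain or loss of signal fitted relative to DMSO; parallel SRB staining assessed overt cytotoxicity.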

Read-out in assay [4]: Monokine induced gamma interferon (MIG), CXCL9 (gene 4283)
Put plainly: BSK_BE3C_MIG: BioMAP Diversity Plus: BE3C Assay for Monokine induced gamma interferon (MIG) Biomarker Activity (AID 2283035). The settings on record: primary human bronchial epithelial cells; actives raise or lower the signal. In outline: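 Dose cells (human primary bronchial epithelial), incubate 24 h, quantify MIG by ELISA, then fit concentration–response in both directions relative to DMSO control.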

Read-out in assay [5]: Transforming growth factor beta 1 (TGFb1), TGFB1 (gene 7040)
Put plainly: BSK_BE3C_TGFb1: BioMAP Diversity Plus: BE3C Assay for Transforming growth factor beta 1 (TGFb1) Biomarker Activity (AID 2283036;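 also: TGF-b1 protein level measured by ELISA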). The settings on record: primary human bronchial epithelial cells; actives raise or lower the signal. In outline: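 ELISA readout of TGF-b1 from human lung bronchial epithelial primary cells, taken 24 h post-treatment. Gain or loss of signal fitted relative to DMSO baseline, with parallel SRB staining for overt cytotoxicity.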

Read-out in assay [6]: urokinase plasminogen activator (uPA), PLAU (gene 5328)
Put plainly: BSK_BE3C_uPA: BioMAP Diversity Plus: BE3C Assay for urokinase plasminogen activator (uPA) Biomarker Activity (AID 2283038).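 Also: uPA protein level quantified by ELISA in cell cultures; uPA read one day after compound addition.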 The following applies: primary human bronchial epithelial cells; actives raise or lower the signal. Summed up:
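ELISA read-out of uPA in human lung primary bronchial epithelial cultures, 24 h post-dosing. Gain or loss of signal fitted bidirectionally relative to DMSO baseline; cytotoxicity checked in parallel cultures via SRB total protein stain.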

Read-out in assay [7]: Urokinase-type plasminogen activator receptor (uPAR), PLAUR (gene 5329)
Put plainly: BSK_BE3C_uPAR: BioMAP Diversity Plus: BE3C Assay for Urokinase-type plasminogen activator receptor (uPAR) Biomarker Activity (AID 2283039).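 Also: cells exposed to compound for one day before measurement.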 The following applies: primary human bronchial epithelial cells; actives raise or lower the signal. Summed up:
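uPAR levels were measured by ELISA after 24 h compound treatment of primary human bronchial epithelial cells, fitted in both directions relative to DMSO. Parallel SRB staining served as the cytotoxicity read-out.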

Read-out in assay [8]: Interleukin-6 (IL6), IL6 (gene 3569)
Put plainly: BSK_CASM3C_IL6: BioMAP Diversity Plus: CASM3C Assay for Interleukin-6 (IL6) Biomarker Activity for (AID 2283040). The following applies: primary human coronary artery smooth muscle cells; actives raise or lower the signal.

Read-out in assay [9]: Tissue plasminogen activator (tPA), PLAT (gene 5327)
Put plainly: BSK_BE3C_tPA: BioMAP Diversity Plus: BE3C Assay for Tissue plasminogen activator (tPA) Biomarker Activity (AID 2283041).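 As to outcome: tPA level quantified by ELISA one day after compound addition.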 The settings on record: primary human bronchial epithelial cells; actives raise or lower the signal. In outline:
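tPA measured by ELISA 24 h after dosing human primary bronchial epithelial cells (BE3C system). Changes in either direction were fitted against DMSO. Parallel cultures were stained with SRB to flag overt cytotoxicity.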

Read-out in assay [10]: Interleukin-8 (IL8), CXCL8 (gene 3576)
Put plainly: BSK_CASM3C_IL8: BioMAP Diversity Plus: CASM3C Assay for Interleukin-8 (IL8) Biomarker Activity (AID 2283042).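 Also: IL-8 protein level quantified by ELISA.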 The settings on record: primary human coronary artery smooth muscle cells; actives raise or lower the signal.

Read-out in assay [11]: Human Leukocyte Antigen - DR isotype (HLADR), HLA-DRA (gene 3122)
Put plainly: BSK_CASM3C_HLADR: BioMAP Diversity Plus: CASM3C Assay for Human Leukocyte Antigen - DR isotype (HLADR) Biomarker Activity (AID 2283043).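 Also: cell-surface HLA-DR protein level quantified by ELISA.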 The settings on record: primary human coronary artery smooth muscle cells; actives raise or lower the signal.

Read-out in assay [12]: Macrophage colony-stimulating factor (MCSF), CSF1 (gene 1435)
Put plainly: BSK_CASM3C_MCSF: BioMAP Diversity Plus: CASM3C Assay for Macrophage colony-stimulating factor (MCSF) Biomarker Activity (AID 2283044).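 Also: M-CSF protein amount quantified by ELISA after 24 h exposure.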 The following applies: primary human coronary artery smooth muscle cells; actives raise or lower the signal.

Read-out in assay [13]: Low-density lipoprotein receptor (LDLR), LDLR (gene 3949)
Put plainly: BSK_CASM3C_LDLR: BioMAP Diversity Plus: CASM3C Assay for Low-density lipoprotein receptor (LDLR) Biomarker Activity (AID 2283045).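 Also: LDLR protein level on the cell surface quantified by ELISA.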 The following applies: primary human coronary artery smooth muscle cells; actives raise or lower the signal.

Read-out in assay [14]: Monocyte Chemoattractant Protein-1 (MCP1), CCL2 (gene 6347)
Put plainly: BSK_CASM3C_MCP1: BioMAP Diversity Plus: CASM3C Assay for Monocyte Chemoattractant Protein-1 (MCP1) Biomarker Activity (AID 2283046).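 Also: MCP-1 level quantified by ELISA 24 h after dosing.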 The following applies: primary human coronary artery smooth muscle cells; actives raise or lower the signal.

The nature of assay [15]: BSK_CASM3C_Proliferation: Cell Proliferation Assessment in the BioMAP Diversity Plus: CASM3C Assay (AID 2283047).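 Also: sulforhodamine B total protein stain as relative cell number at 560 nm; sub-confluent cells exposed 48 h before staining; fitted both ways against DMSO so gain or loss of cell number.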 The following applies: primary human coronary artery smooth muscle cells.
Read-out in assay [16]: Monokine induced gamma interferon (MIG), CXCL9 (gene 4283)
Put plainly: BSK_CASM3C_MIG: BioMAP Diversity Plus: CASM3C Assay for Monokine induced gamma interferon (MIG) Biomarker Activity (AID 2283048).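 Also: MIG protein level measured by ELISA.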 The following applies: primary human coronary artery smooth muscle cells; actives raise or lower the signal.

Read-out in assay [17]: serum amyloid A (SAA), SAA1 (gene 6288)
Put plainly: BSK_CASM3C_SAA: BioMAP Diversity Plus: CASM3C Assay for serum amyloid A (SAA) Biomarker Activity (AID 2283049).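 Also: SAA protein level quantified by ELISA.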 The settings on record: primary human coronary artery smooth muscle cells; actives raise or lower the signal.

Assay [18] is described as follows: BSK_CASM3C_SRB: Viability Assessment in the BioMAP Diversity Plus: CASM3C Assay (AID 2283050). The settings on record: primary human coronary artery smooth muscle cells.
Read-out in assay [19]: Thrombomodulin, THBD (gene 7056)
Put plainly: BSK_CASM3C_Thrombomodulin: BioMAP Diversity Plus: CASM3C Assay for Thrombomodulin Biomarker Activity (AID 2283051).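 Also: thrombomodulin protein level measured by ELISA 24 h after dosing.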 The settings on record: primary human coronary artery smooth muscle cells; actives raise or lower the signal.

Read-out in assay [20]: Plasminogen activator inhibitor-1 (PAI1), SERPINE1 (gene 5054)
Put plainly: BSK_BE3C_PAI1: BioMAP Diversity Plus: BE3C Assay for Plasminogen activator inhibitor-1 (PAI1) Biomarker Activity (AID 2283037). The settings on record: primary human bronchial epithelial cells; actives raise or lower the signal. Summed up: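 PAI-1 was measured by ELISA in human primary bronchial epithelial cultures 24 h after chemical dosing, with cytotoxicity checked by SRB total-protein staining in parallel cultures. Activity was fitted in both directions relative to DMSO.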

With `COc1ccc(/C=C/S(=O)(=O)NC(=O)c2ccc(C)cc2Cl)cc1`, the result in assay [1], in assay [2], in assay [3], in assay [4], in [5] and in assay [6] was inactive. Also, the result in assay [7], in assay [8], in assay [9], in [10], in assay [11] and in assay [12] was inactive. Besides, the outcome in [13], in assay [14], in assay [16], in [17], in assay [18] and in assay [19] was inactive. Further, in assay [15], the AC50 was 18.9 µM (active).
In the case of `O=C(O)CCN(C1(C(=O)NO)CCCC1)S(=O)(=O)c1ccc(Oc2ccc(F)cc2)cc1`, the outcome in assay [1], in assay [2], in assay [3], in assay [4], in [5] and in assay [6] was inactive. Moreover, the outcome in assay [7], in assay [8], in assay [9], in [10], in assay [11] and in assay [12] was inactive. Further, the result in [13], in assay [14], in assay [15], in [16], in [17] and in assay [18] was inactive. In addition, the result in assay [19] was inactive.
Consider `CC(C)CCCCCCCOC(=O)CCCCC(=O)OCCCCCCCC(C)C`, for which the outcome in [1], in assay [2], in [3], in assay [4], in assay [5] and in [6] was inactive. In addition, the outcome in assay [7], in [8], in [9], in assay [10], in assay [11] and in [12] was inactive. In addition, the outcome in assay [13], in [14], in assay [15], in assay [16], in [17] and in assay [18] was inactive. Besides, in [19], the result was inactive.
Regarding `CC(C)c1cccc(C(C)C)c1N1C(=O)c2ccc(O)cc2C1=O`, the AC50 was 14 µM (active) in [1]; 29.4 µM (active) in assay [2]; 19.5 µM (active) in assay [3]; 26.3 µM (active) in [4]; 9.07 µM (active) in [20]; 27.2 µM (active) in assay [9]. In addition, the AC50 in assay [11] is 14.1 µM (active); in assay [12], 32 µM (active); in assay [13] it was 36.3 µM (active); in assay [15], 20 µM (active); in assay [17], 26.1 µM (active); in assay [18], 20 µM (active). Also, the outcome in assay [6], in [8], in assay [10], in assay [14], in [16] and in [19] was inactive.
Take `CC(=O)OCCC(C)C`: the result in assay [1], in assay [2], in assay [3], in assay [4], in [5] and in assay [6] was inactive. Further, the result in assay [8], in [9], in assay [10], in assay [11], in assay [12] and in assay [13] was inactive. Moreover, the result in [14], in [15], in assay [16], in assay [17], in [18] and in assay [19] was inactive.
For `Nc1cccc(N)c1`, the result in [1], in assay [2], in assay [3], in [4], in [5] and in assay [6] was inactive. The outcome in [7], in [8], in assay [9], in assay [10], in [11] and in assay [12] was inactive. Also, the result in [13], in [14], in assay [15], in assay [16], in assay [17] and in assay [18] was inactive. Moreover, the outcome in assay [19] was inactive.
